The values below come from publication PMC11006913.

Targets include HOXC10 (Homo sapiens, UniProt Q9NYD6 254-340, K271E); MSX2 (Homo sapiens, UniProt P35548 130-214, F161Y); PITX2 (Homo sapiens, UniProt Q99697 72-157).
Holding throughout (experiment): PBM; 200 nM protein, PBS
Common to all, as to conditions: dsDNA, one strand shown

Assay [1] deals with HOXA7 (Homo sapiens, UniProt P31268 116-202).
Assay [2] has as its target ALX4 (Homo sapiens, UniProt Q9H161 200-286).
The target in assay [3] is ALX4 (Homo sapiens, UniProt Q9H161 200-286, Q225E).
Sequence of ALX4 (Homo sapiens, UniProt Q9H161 200-286, Q225E) (Q9H161 200-286 Q225E): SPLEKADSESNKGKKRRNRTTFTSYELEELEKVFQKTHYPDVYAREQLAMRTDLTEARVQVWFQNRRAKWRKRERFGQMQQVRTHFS
Assay [4] deals with HOXA7 (Homo sapiens, UniProt P31268 116-202, W177C).
Sequence of HOXA7 (Homo sapiens, UniProt P31268 116-202, W177C) (P31268 116-202 W177C): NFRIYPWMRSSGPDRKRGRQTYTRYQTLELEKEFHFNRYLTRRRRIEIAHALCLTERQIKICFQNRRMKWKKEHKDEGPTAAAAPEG
Assay [5] addresses ALX1 (Homo sapiens, UniProt Q15699 118-204, L144V).
The target of assay [6] is ALX1 (Homo sapiens, UniProt Q15699 118-204, L144R).
Sequence of ALX1 (Homo sapiens, UniProt Q15699 118-204, L144R) (Q15699 118-204 L144R): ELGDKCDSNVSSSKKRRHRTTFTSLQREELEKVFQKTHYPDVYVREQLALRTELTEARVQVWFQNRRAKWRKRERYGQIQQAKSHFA
Assay [7] concerns the target ALX1 (Homo sapiens, UniProt Q15699 118-204).
Assay [8] addresses HOXA2 (Homo sapiens, UniProt O43364 129-215, R185T).
For assay [9], the target named is HOXA2 (Homo sapiens, UniProt O43364 129-215, R185K).
Sequence of HOXA2 (Homo sapiens, UniProt O43364 129-215, R185K) (O43364 129-215 R185K): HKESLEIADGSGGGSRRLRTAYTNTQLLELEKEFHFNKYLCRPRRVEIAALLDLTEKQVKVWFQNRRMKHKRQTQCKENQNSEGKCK
For assay [10], the target named is HOXA2 (Homo sapiens, UniProt O43364 129-215, Y150S).
Sequence of HOXA2 (Homo sapiens, UniProt O43364 129-215, Y150S) (O43364 129-215 Y150S): as the sequence (O43364 129-215 R185K) above, with Y22S, K57R counted along it
Assay [11] addresses HOXA2 (Homo sapiens, UniProt O43364 129-215).
For assay [12], the target named is PROP1 (Homo sapiens, UniProt O75360 56-141).
Sequence of PROP1 (Homo sapiens, UniProt O75360 56-141) (O75360 56-141): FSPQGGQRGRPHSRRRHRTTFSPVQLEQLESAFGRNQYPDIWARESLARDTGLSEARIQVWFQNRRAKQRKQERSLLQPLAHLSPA
The target in assay [13] is PROP1 (Homo sapiens, UniProt O75360 56-141, R99H).
Sequence of PROP1 (Homo sapiens, UniProt O75360 56-141, R99H) (O75360 56-141 R99H): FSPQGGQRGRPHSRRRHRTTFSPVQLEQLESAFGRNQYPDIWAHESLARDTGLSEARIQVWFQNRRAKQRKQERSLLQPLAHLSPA
The target of assay [14] is PROP1 (Homo sapiens, UniProt O75360 56-141, F88S).
Sequence of PROP1 (Homo sapiens, UniProt O75360 56-141, F88S) (O75360 56-141 F88S): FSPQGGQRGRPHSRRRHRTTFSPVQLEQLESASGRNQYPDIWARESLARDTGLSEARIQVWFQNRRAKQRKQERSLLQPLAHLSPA
Assay [15] deals with VAX1 (Homo sapiens, UniProt Q5SQQ9 86-172).
Sequence of VAX1 (Homo sapiens, UniProt Q5SQQ9 86-172) (Q5SQQ9 86-172): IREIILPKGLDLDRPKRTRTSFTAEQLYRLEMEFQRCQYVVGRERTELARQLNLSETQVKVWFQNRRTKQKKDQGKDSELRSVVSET
Assay [16] has as its target VAX1 (Homo sapiens, UniProt Q5SQQ9 86-172, T142I).
Assay [17] addresses VAX1 (Homo sapiens, UniProt Q5SQQ9 86-172, K157R).
The target of assay [18] is HOXD13 (Homo sapiens, UniProt P35453 263-343, T313R).
Sequence of HOXD13 (Homo sapiens, UniProt P35453 263-343, T313R) (P35453 263-343 T313R): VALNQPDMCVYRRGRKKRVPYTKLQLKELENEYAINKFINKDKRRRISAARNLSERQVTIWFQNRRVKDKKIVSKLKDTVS
Assay [19] addresses HOXD13 (Homo sapiens, UniProt P35453 263-343).
The target in the next assay is T1, NKX2-6 (Homo sapiens, UniProt A6NCS4 118-204, R150C).
T1 sequence: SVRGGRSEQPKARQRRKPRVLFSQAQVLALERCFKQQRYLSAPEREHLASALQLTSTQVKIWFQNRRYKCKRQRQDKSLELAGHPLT

Assay [20] concerns the target HOXB6 (Homo sapiens, UniProt P17509 132-218, K202E).
Assay [21] has as its target HOXA4 (Homo sapiens, UniProt Q00056 201-287, R217L).
The target in assay [22] is HOXA4 (Homo sapiens, UniProt Q00056 201-287, W262F).
Sequence of HOXA4 (Homo sapiens, UniProt Q00056 201-287, W262F) (Q00056 201-287 W262F): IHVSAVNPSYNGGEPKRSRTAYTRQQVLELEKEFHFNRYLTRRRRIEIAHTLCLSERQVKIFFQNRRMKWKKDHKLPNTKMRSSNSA
Assay [23] deals with HOXB6 (Homo sapiens, UniProt P17509 132-218).
Sequence of HOXB6 (Homo sapiens, UniProt P17509 132-218) (P17509 132-218): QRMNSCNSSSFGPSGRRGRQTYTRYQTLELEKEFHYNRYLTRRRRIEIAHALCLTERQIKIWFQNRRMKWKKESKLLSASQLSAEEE

Sequence of HOXA7 (Homo sapiens, UniProt P31268 116-202) (P31268 116-202): as the sequence (P31268 116-202 W177C) above, with C62W counted along it
Sequence of ALX4 (Homo sapiens, UniProt Q9H161 200-286) (Q9H161 200-286): as the sequence (Q9H161 200-286 Q225E) above, with E26Q counted along it
Sequence of HOXA2 (Homo sapiens, UniProt O43364 129-215, R185T) (O43364 129-215 R185T): as the sequence (O43364 129-215 R185K) above, with K57T counted along it
Sequence of ALX1 (Homo sapiens, UniProt Q15699 118-204) (Q15699 118-204): as the sequence (Q15699 118-204 L144R) above, with R27L counted along it
Sequence of HOXA2 (Homo sapiens, UniProt O43364 129-215) (O43364 129-215): as the sequence (O43364 129-215 R185K) above, with K57R counted along it
Sequence of ALX1 (Homo sapiens, UniProt Q15699 118-204, L144V) (Q15699 118-204 L144V): as the sequence (Q15699 118-204 L144R) above, with R27V counted along it
Sequence of VAX1 (Homo sapiens, UniProt Q5SQQ9 86-172, T142I) (Q5SQQ9 86-172 T142I): as the sequence (Q5SQQ9 86-172) above, with T57I counted along it
Sequence of VAX1 (Homo sapiens, UniProt Q5SQQ9 86-172, K157R) (Q5SQQ9 86-172 K157R): as the sequence (Q5SQQ9 86-172) above, with K72R counted along it
Sequence of MSX2 (P35548 130-214 F161Y): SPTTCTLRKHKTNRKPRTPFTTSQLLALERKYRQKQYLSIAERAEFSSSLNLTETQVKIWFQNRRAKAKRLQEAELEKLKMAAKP
Sequence of HOXD13 (Homo sapiens, UniProt P35453 263-343) (P35453 263-343): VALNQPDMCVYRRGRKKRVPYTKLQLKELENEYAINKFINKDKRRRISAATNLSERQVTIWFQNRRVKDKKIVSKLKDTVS
Sequence of HOXC10 (Q9NYD6 254-340 K271E): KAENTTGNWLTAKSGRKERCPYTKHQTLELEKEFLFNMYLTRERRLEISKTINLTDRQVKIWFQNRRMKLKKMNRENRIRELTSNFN
Sequence of HOXA4 (Homo sapiens, UniProt Q00056 201-287, R217L) (Q00056 201-287 R217L): as the sequence (Q00056 201-287 W262F) above, with R17L, F62W counted along it
Sequence of HOXB6 (Homo sapiens, UniProt P17509 132-218, K202E) (P17509 132-218 K202E): as the sequence (P17509 132-218) above, with K71E counted along it

On to GAATATAA, for which the binding signal with HOXA7 [1] was 9.85 upbm affinity estimate (log intensity, higher = more binding, comparable within an allelic series); with ALX4 [2], 10.8 upbm affinity estimate (log intensity, higher = more binding, comparable within an allelic series); in the assay with ALX4 [3] it was 9.99 upbm affinity estimate (log intensity, higher = more binding, comparable within an allelic series); with HOXA7 [4] it was 8.92 upbm affinity estimate (log intensity, higher = more binding, comparable within an allelic series).

On to CCAAGCCA, for which the binding signal in the assay with HOXA7 [1] is 8.43 upbm affinity estimate (log intensity, higher = more binding, comparable within an allelic series); with ALX1 [5], 6.51 upbm affinity estimate (log intensity, higher = more binding, comparable within an allelic series); with ALX1 [6], 6.6 upbm affinity estimate (log intensity, higher = more binding, comparable within an allelic series); with HOXA7 [4] it was 8.54 upbm affinity estimate (log intensity, higher = more binding, comparable within an allelic series); with ALX1 [7], 6.46 upbm affinity estimate (log intensity, higher = more binding, comparable within an allelic series).

AATAACAT: the binding signal is 10.1 upbm affinity estimate (log intensity, higher = more binding, comparable within an allelic series) in the assay with HOXA7 [1]; 9.56 upbm affinity estimate (log intensity, higher = more binding, comparable within an allelic series) in the assay with HOXA2 [8]; 11.6 upbm affinity estimate (log intensity, higher = more binding, comparable within an allelic series) in the assay with HOXA2 [9]; 10.9 upbm affinity estimate (log intensity, higher = more binding, comparable within an allelic series) in the assay with HOXA2 [10]; 8.98 upbm affinity estimate (log intensity, higher = more binding, comparable within an allelic series) with HOXA7 [4]; 9.63 upbm affinity estimate (log intensity, higher = more binding, comparable within an allelic series) with HOXA2 [11].

CGTTTATC: the binding signal with HOXA7 [1] is 9.65 upbm affinity estimate (log intensity, higher = more binding, comparable within an allelic series); with PROP1 [12], 8.39 upbm affinity estimate (log intensity, higher = more binding, comparable within an allelic series); with PROP1 [13], 7.9 upbm affinity estimate (log intensity, higher = more binding, comparable within an allelic series); with PROP1 [14] it was 7.41 upbm affinity estimate (log intensity, higher = more binding, comparable within an allelic series); in the assay with HOXA7 [4], 8.89 upbm affinity estimate (log intensity, higher = more binding, comparable within an allelic series).

Consider ACCCAGCC, for which the binding signal in the assay with HOXA7 [1] was 8.44 upbm affinity estimate (log intensity, higher = more binding, comparable within an allelic series); with ALX4 [2] it was 8.13 upbm affinity estimate (log intensity, higher = more binding, comparable within an allelic series); in the assay with ALX4 [3], 8.18 upbm affinity estimate (log intensity, higher = more binding, comparable within an allelic series); with VAX1 [15], 7.07 upbm affinity estimate (log intensity, higher = more binding, comparable within an allelic series); in the assay with VAX1 [16], 7.26 upbm affinity estimate (log intensity, higher = more binding, comparable within an allelic series); with HOXA7 [4], 8.42 upbm affinity estimate (log intensity, higher = more binding, comparable within an allelic series). In addition, the binding signal with VAX1 [17] was 7 upbm affinity estimate (log intensity, higher = more binding, comparable within an allelic series).

For ATTACCAC, the binding signal with HOXA7 [1] is 10.4 upbm affinity estimate (log intensity, higher = more binding, comparable within an allelic series); with HOXD13 [18] it was 10.1 upbm affinity estimate (log intensity, higher = more binding, comparable within an allelic series); with HOXD13 [19], 10.7 upbm affinity estimate (log intensity, higher = more binding, comparable within an allelic series); with HOXA7 [4], 8.73 upbm affinity estimate (log intensity, higher = more binding, comparable within an allelic series).

As to CCAGCTGG, the binding signal with HOXA7 [1] was 8.23 upbm affinity estimate (log intensity, higher = more binding, comparable within an allelic series); with HOXA2 [8], 7.34 upbm affinity estimate (log intensity, higher = more binding, comparable within an allelic series); in the assay with NKX2-6, 9.68 upbm affinity estimate (log intensity, higher = more binding, comparable within an allelic series); with HOXA2 [9], 10.4 upbm affinity estimate (log intensity, higher = more binding, comparable within an allelic series); with HOXA2 [10] it was 10.5 upbm affinity estimate (log intensity, higher = more binding, comparable within an allelic series); with HOXA7 [4], 8.36 upbm affinity estimate (log intensity, higher = more binding, comparable within an allelic series). Moreover, the binding signal with HOXA2 [11] is 7.34 upbm affinity estimate (log intensity, higher = more binding, comparable within an allelic series).

Consider AATTACCT, for which the binding signal with HOXA7 [1] was 11.3 upbm affinity estimate (log intensity, higher = more binding, comparable within an allelic series); with HOXB6 [20], 9.87 upbm affinity estimate (log intensity, higher = more binding, comparable within an allelic series); in the assay with HOXA4 [21], 12.1 upbm affinity estimate (log intensity, higher = more binding, comparable within an allelic series); with HOXC10, 11.9 upbm affinity estimate (log intensity, higher = more binding, comparable within an allelic series); with MSX2, 12.9 upbm affinity estimate (log intensity, higher = more binding, comparable within an allelic series); with HOXA7 [4], 8.74 upbm affinity estimate (log intensity, higher = more binding, comparable within an allelic series). In addition, the binding signal in the assay with HOXA4 [22] is 11.5 upbm affinity estimate (log intensity, higher = more binding, comparable within an allelic series); with HOXB6 [23], 11.8 upbm affinity estimate (log intensity, higher = more binding, comparable within an allelic series).

Turning to CGTCGCCC, the binding signal with HOXA7 [1] is 8.61 upbm affinity estimate (log intensity, higher = more binding, comparable within an allelic series); with ALX1 [5], 6.4 upbm affinity estimate (log intensity, higher = more binding, comparable within an allelic series); in the assay with ALX1 [6] it was 6.34 upbm affinity estimate (log intensity, higher = more binding, comparable within an allelic series); with HOXA7 [4], 8.42 upbm affinity estimate (log intensity, higher = more binding, comparable within an allelic series); with ALX1 [7], 6.57 upbm affinity estimate (log intensity, higher = more binding, comparable within an allelic series).

For the sequence CTGCTTCA, the binding signal is 8.51 upbm affinity estimate (log intensity, higher = more binding, comparable within an allelic series) with HOXA7 [1]; 7.83 upbm affinity estimate (log intensity, higher = more binding, comparable within an allelic series) with PITX2; 8.44 upbm affinity estimate (log intensity, higher = more binding, comparable within an allelic series) in the assay with HOXA7 [4].
